According to PubChem BioAssay AID1159580 (chemical genetic matrix, 2015):
Screen size: about 5,500 compounds; about 2,000 (36%) were called active. Another 18% or so got no clear call; they are omitted. Rule as the data show it: active = normalized growth mostly below about 0.91 (no sharp cut-off); inconclusive = no clear call, values can overlap the other calls; inactive = mostly above about 0.92. This is one part of the list.

Assay: chemical genetic growth profiling, strain panel (AID 1159580);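 also: tested at 20 µM; growth read once vehicle control cultures reached saturation at 30 °C; 1 = growth at the plate median or of vehicle wells; lower values mean less growth of the strain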
Settings: S. cerevisiae deletion strains, growth OD

Measured: normalized growth

CCC(=O)Nc1ccc(Cl)c(Cl)c1
inactive: locus YAL013W, strain DEP1, stronger effect = lower value 0.99 | locus YAL021C, strain ccr4, stronger effect = lower value 0.975 | locus YAL026C, strain drs2, stronger effect = lower value 0.994 | locus YAL030W, strain snc1, stronger effect = lower value 1.01 | locus YBL061C, strain skt5, stronger effect = lower value 0.978 | locus YBR009C, strain hhf1, stronger effect = lower value 0.982 | locus YBR021W, strain FUR4, stronger effect = lower value 0.952 | locus YBR023C, strain chs3, stronger effect = lower value 0.988 | locus YBR171W, strain sec66, stronger effect = lower value 0.983 | locus YBR229C, strain ROT2, stronger effect = lower value 1 | locus YBR231C, strain swc5, stronger effect = lower value 0.982 | locus YBR279W, strain paf1, stronger effect = lower value 0.99 | locus YCL011C, strain gbp2, stronger effect = lower value 0.983 | locus YCL016C, strain dcc1, stronger effect = lower value 0.989 | locus YCL029C, strain bik1, stronger effect = lower value 1.01 | locus YCL061C, strain MRC1, stronger effect = lower value 0.986 | locus YCL069W, strain vba3, stronger effect = lower value 0.996 | locus YCR088W, strain abp1, stronger effect = lower value 0.99 | locus YDL005C, strain med2, stronger effect = lower value 0.981 | locus YDL035C, strain GPR1, stronger effect = lower value 0.988 | locus YDL040C, strain nat1, stronger effect = lower value 0.99 | locus YDL074C, strain BRE1, stronger effect = lower value 0.898 | locus YDL101C, strain DUN1, stronger effect = lower value 0.999 | locus YDL134C, strain PPH21, stronger effect = lower value 1 | locus YDL185W, strain tfp1, stronger effect = lower value 0.99 | locus YDL192W, strain arf1, stronger effect = lower value 0.994 | locus YDR001C, strain nth1, stronger effect = lower value 0.989 | locus YDR069C, strain doa4, stronger effect = lower value 0.971 | locus YDR101C, strain arx1, stronger effect = lower value 0.991 | locus YDR137W, strain rgp1, stronger effect = lower value 1.03 | locus YDR150W, strain NUM1, stronger effect = lower value 0.998 | locus YDR159W, strain sac3, stronger effect = lower value 0.959 | locus YDR162C, strain NBP2, stronger effect = lower value 0.985 | locus YDR195W, strain ref2 0.956 | locus YDR297W, strain sur2, stronger effect = lower value 0.988 | locus YDR318W, strain mcm21, stronger effect = lower value 0.996 | locus YDR334W, strain swr1, stronger effect = lower value 0.996 | locus YDR335W, strain msn5, stronger effect = lower value 0.988 | locus YDR388W, stronger effect = lower value 1 | locus YDR392W, strain spt3, stronger effect = lower value 0.98 | locus YDR502C, strain sam2, stronger effect = lower value 0.998 | locus YEL003W, strain gim4, stronger effect = lower value 0.992 | locus YEL037C, strain rad23, stronger effect = lower value 1 | locus YEL061C, strain CIN8 (second series), stronger effect = lower value 0.978 | locus YEL061C, strain CIN8, stronger effect = lower value 0.994 | locus YER016W, strain bim1, stronger effect = lower value 0.991 | locus YER110C, stronger effect = lower value 0.996 | locus YER111C, strain swi4, stronger effect = lower value 0.989 | locus YER155C, strain BEM2 (second series), stronger effect = lower value 0.998 | locus YER155C, strain BEM2, stronger effect = lower value 1.01 | locus YER167W, strain BCK2, stronger effect = lower value 1 | locus YFR010W, strain ubp6, stronger effect = lower value 0.993 | locus YGL078C, strain dbp3, stronger effect = lower value 1.01 | locus YGL086W, strain mad1, stronger effect = lower value 0.997 | locus YGL167C, strain pmr1, stronger effect = lower value 0.984 | locus YGL173C, strain kem1, stronger effect = lower value 0.978 | locus YGL227W, strain vid30, stronger effect = lower value 0.988 | locus YGL240W, strain doc1, stronger effect = lower value 0.96 | locus YGL248W, strain PDE1, stronger effect = lower value 0.993 | locus YGL253W, strain hxk2, stronger effect = lower value 1 | locus YGR078C, strain PAC10, stronger effect = lower value 0.961 | locus YGR135W, strain pre9, stronger effect = lower value 0.982 | locus YGR229C, strain SMI1, stronger effect = lower value 0.958 | locus YGR252W, strain gcn5, stronger effect = lower value 0.874 | locus YHR013C, strain ard1, stronger effect = lower value 0.971 | locus YHR027C, strain rpn1, stronger effect = lower value 0.994 | locus YHR030C, strain SLT2, stronger effect = lower value 0.978 | locus YHR079C, strain IRE1 (second series), stronger effect = lower value 0.999 | locus YHR094C, strain hxt1, stronger effect = lower value 1 | locus YHR129C, strain ARP1, stronger effect = lower value 0.988 | locus YHR142W, strain chs7, stronger effect = lower value 1 | locus YHR200W, strain rpn10, stronger effect = lower value 1 | locus YIL066C, strain RNR3, stronger effect = lower value 0.991 | locus YIL073C, strain SPO22, stronger effect = lower value 1.01 | locus YIL125W, strain kgd1, stronger effect = lower value 1 | locus YIR030C, strain dcg1, stronger effect = lower value 1 | locus YJL092W, strain hpr5, stronger effect = lower value 0.985 | locus YJL095W, strain BCK1 (second series), stronger effect = lower value 0.996 | locus YJL095W, strain BCK1, stronger effect = lower value 0.924 | locus YJL115W, strain asf1, stronger effect = lower value 0.992 | locus YJL129C, strain trk1, stronger effect = lower value 0.968 | locus YJL134W, strain LCB3, stronger effect = lower value 0.986 | locus YJL154C, strain vps35, stronger effect = lower value 0.998 | locus YJL164C, strain tpk1, stronger effect = lower value 1.01 | locus YJL166W, strain qcr8, stronger effect = lower value 0.986 | locus YJL168C, strain set2, stronger effect = lower value 1 | locus YJL187C, strain SWE1 (second series), stronger effect = lower value 1.01 | locus YJL187C, strain SWE1, stronger effect = lower value 0.984
